# Source: PubChem BioAssay AID1159580 (chemical genetic matrix, 2015)
# Out of some 5,500 compounds screened, about 2,000 (36%) were called active. Another 18% or so got no clear call; they are omitted. This is one part of the list. Values without a mark were called inactive. No stated cut-off is given here; in the data, active means normalized growth mostly below about 0.91 (no sharp cut-off); inconclusive means no clear call, values can overlap the other calls; inactive means mostly above about 0.92.
# Assay: chemical genetic growth profiling, strain panel (AID 1159580);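 further: tested at 20 µM; growth read once vehicle control cultures reached saturation at 30 °C; 1 = growth at the plate median or of vehicle wells; lower values mean less growth of the strain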
# Conditions: growth OD
# [1] = S. cerevisiae deletion strains, locus YDL101C, strain DUN1, active compounds read low
# [2] = S. cerevisiae deletion strains, locus YHR030C, strain SLT2, active compounds read low
# [3] = S. cerevisiae deletion strains, locus YAL013W, strain DEP1, active compounds read low
# [4] = S. cerevisiae deletion strains, locus YBR229C, strain ROT2, active compounds read low
# [5] = S. cerevisiae deletion strains, locus YDL134C, strain PPH21, active compounds read low
# [6] = S. cerevisiae deletion strains, locus YDR150W, strain NUM1, active compounds read low
# [7] = S. cerevisiae deletion strains, locus YEL061C, strain CIN8, active compounds read low
# [8] = S. cerevisiae deletion strains, locus YGR078C, strain PAC10, active compounds read low
# [9] = S. cerevisiae deletion strains, locus YGR229C, strain SMI1, active compounds read low
# [10] = S. cerevisiae deletion strains, locus YHR087W, strain rtc3, active compounds read low
# [11] = S. cerevisiae deletion strains, locus YJL187C, strain SWE1, active compounds read low
# [12] = S. cerevisiae deletion strains, locus YJR043C, strain POL32, active compounds read low
# [13] = S. cerevisiae deletion strains, locus YJR075W, strain HOC1, active compounds read low
# [14] = S. cerevisiae deletion strains, locus YLR039C, strain RIC1, active compounds read low
# [15] = S. cerevisiae deletion strains, locus YLR058C, strain SHM2 (second series), active compounds read low
# [16] = S. cerevisiae deletion strains, locus YLR085C, strain ARP6, active compounds read low
# [17] = S. cerevisiae deletion strains, locus YLR262C, strain YPT6, active compounds read low
# [18] = S. cerevisiae deletion strains, locus YML094W, strain GIM5, active compounds read low
# [19] = S. cerevisiae deletion strains, locus YMR219W, strain ESC1, active compounds read low
# [20] = S. cerevisiae deletion strains, locus YMR263W, strain SAP30, active compounds read low
# [21] = S. cerevisiae deletion strains, locus YNL153C, strain GIM3, active compounds read low
# [22] = S. cerevisiae deletion strains, locus YNL298W, strain CLA4 (second series), active compounds read low
# [23] = S. cerevisiae deletion strains, locus YNL322C, strain KRE1, active compounds read low
# [24] = S. cerevisiae deletion strains, locus YNR030W, strain Alg12, active compounds read low
# [25] = S. cerevisiae deletion strains, locus YPL055C, strain LGE1, active compounds read low
# [26] = S. cerevisiae deletion strains, locus YPL241C, strain CIN2, active compounds read low
# [27] = S. cerevisiae deletion strains, locus YPR135W, strain CTF4, active compounds read low
# [28] = S. cerevisiae strains, strain wild type, active compounds read low
# [29] = S. cerevisiae deletion strains, locus YKL190W, strain CNB1, active compounds read low
# [30] = S. cerevisiae deletion strains, locus YOL006C, strain TOP1, active compounds read low
smiles,measurement,setting,value
O=[N+]([O-])c1cnc(Sc2nnc(SCc3cccc(C(F)(F)F)c3)s2)s1,normalized growth,"S. cerevisiae deletion strains, locus YAR019C, strain CDC15, active compounds read low",0.098 (active)
same,normalized growth,"S. cerevisiae deletion strains, locus YBL105C, strain PKC1, active compounds read low",0.0818 (active)
same,normalized growth,"S. cerevisiae deletion strains, locus YBR135W, strain CKS1, active compounds read low",0.0984 (active)
same,normalized growth,"S. cerevisiae deletion strains, locus YBR136W, strain MEC1, active compounds read low",0.0945 (active)
same,normalized growth,"S. cerevisiae deletion strains, locus YBR160W, strain CDC28, active compounds read low",0.0963 (active)
same,normalized growth,"S. cerevisiae deletion strains, locus YDL017W, strain CDC7, active compounds read low",0.0822 (active)
same,normalized growth,"S. cerevisiae deletion strains, locus YDL028C, strain MPS1, active compounds read low",0.111 (active)
same,normalized growth,[1],0.107 (active)
same,normalized growth,"S. cerevisiae deletion strains, locus YDL108W, strain KIN28, active compounds read low",0.0971 (active)
same,normalized growth,"S. cerevisiae deletion strains, locus YDL132W, strain cdc53, active compounds read low",0.0889 (active)
same,normalized growth,"S. cerevisiae deletion strains, locus YDL214C, strain PRR2, active compounds read low",0.106 (active)
same,normalized growth,"S. cerevisiae deletion strains, locus YDR052C, strain DBF4, active compounds read low",0.0805 (active)
same,normalized growth,"S. cerevisiae deletion strains, locus YDR054C, strain cdc34, active compounds read low",0.0921 (active)
same,normalized growth,"S. cerevisiae deletion strains, locus YDR226W, strain ADK1, active compounds read low",0.0971 (active)
same,normalized growth,"S. cerevisiae deletion strains, locus YDR477W, strain SNF1, active compounds read low",0.101 (active)
same,normalized growth,"S. cerevisiae deletion strains, locus YER123W, strain YCK3, active compounds read low",0.111 (active)
same,normalized growth,"S. cerevisiae deletion strains, locus YER133W, strain GLC7, active compounds read low",0.107 (active)
same,normalized growth,"S. cerevisiae deletion strains, locus YFL009W, strain cdc4, active compounds read low",0.102 (active)
same,normalized growth,"S. cerevisiae deletion strains, locus YFL029C, strain CAK1, active compounds read low",0.098 (active)
same,normalized growth,"S. cerevisiae deletion strains, locus YFR003C, strain YPI1, active compounds read low",0.0893 (active)
same,normalized growth,"S. cerevisiae deletion strains, locus YFR019W, strain FAB1, active compounds read low",0.106 (active)
same,normalized growth,"S. cerevisiae deletion strains, locus YFR028C, strain CDC14, active compounds read low",0.0995 (active)
same,normalized growth,"S. cerevisiae deletion strains, locus YGR040W, strain KSS1, active compounds read low",0.0976 (active)
same,normalized growth,"S. cerevisiae deletion strains, locus YGR052W, strain FMP48, active compounds read low",0.101 (active)
same,normalized growth,"S. cerevisiae deletion strains, locus YGR092W, strain DBF2, active compounds read low",0.0989 (active)
same,normalized growth,[2],0.131 (active)
same,normalized growth,"S. cerevisiae deletion strains, locus YHR079C, strain IRE1, active compounds read low",0.0953 (active)
same,normalized growth,"S. cerevisiae deletion strains, locus YHR082C, strain KSP1, active compounds read low",0.13 (active)
same,normalized growth,"S. cerevisiae deletion strains, locus YHR205W, strain SCH9, active compounds read low",-0.0106 (active)
same,normalized growth,"S. cerevisiae deletion strains, locus YIL147C, strain SLN1, active compounds read low",0.102 (active)
same,normalized growth,"S. cerevisiae deletion strains, locus YJL095W, strain BCK1, active compounds read low",0.118 (active)
same,normalized growth,"S. cerevisiae deletion strains, locus YJL128C, strain PBS2, active compounds read low",0.0978 (active)
same,normalized growth,"S. cerevisiae deletion strains, locus YJL157C, strain FAR1, active compounds read low",0.0837 (active)
same,normalized growth,"S. cerevisiae deletion strains, locus YJR016C, strain ILV3, active compounds read low",0.0869 (active)
same,normalized growth,"S. cerevisiae deletion strains, locus YJR066W, strain TOR1 (second series), active compounds read low",0.0917 (active)
same,normalized growth,"S. cerevisiae deletion strains, locus YJR066W, strain TOR1, active compounds read low",0.122 (active)
same,normalized growth,"S. cerevisiae deletion strains, locus YKL048C, strain ELM1, active compounds read low",0.111 (active)
same,normalized growth,"S. cerevisiae deletion strains, locus YKL067W, strain YNK1, active compounds read low",0.105 (active)
same,normalized growth,"S. cerevisiae deletion strains, locus YKL101W, strain HSL1, active compounds read low",0.1 (active)
same,normalized growth,"S. cerevisiae deletion strains, locus YKL193C, strain SDS22, active compounds read low",0.0958 (active)
same,normalized growth,"S. cerevisiae deletion strains, locus YKL203C, strain TOR2, active compounds read low",0.111 (active)
same,normalized growth,"S. cerevisiae deletion strains, locus YLR113W, strain HOG1, active compounds read low",0.127 (active)
same,normalized growth,"S. cerevisiae deletion strains, locus YLR133W, strain CKI1, active compounds read low",0.0966 (active)
same,normalized growth,"S. cerevisiae deletion strains, locus YLR403W, strain SFP1, active compounds read low",-0.00531 (active)
same,normalized growth,"S. cerevisiae deletion strains, locus YML070W, strain DAK1, active compounds read low",0.103 (active)
same,normalized growth,"S. cerevisiae deletion strains, locus YMR001C, strain CDC5, active compounds read low",0.0974 (active)
same,normalized growth,"S. cerevisiae deletion strains, locus YMR205C, strain PFK2 (second series), active compounds read low",0.101 (active)
same,normalized growth,"S. cerevisiae deletion strains, locus YMR277W, strain FCP1, active compounds read low",0.0974 (active)
same,normalized growth,"S. cerevisiae deletion strains, locus YNL006W, strain LST8, active compounds read low",0.0863 (active)
same,normalized growth,"S. cerevisiae deletion strains, locus YNL020C, strain ARK1, active compounds read low",0.109 (active)
same,normalized growth,"S. cerevisiae deletion strains, locus YNL161W, strain CBK1, active compounds read low",0.0953 (active)
same,normalized growth,"S. cerevisiae deletion strains, locus YNL183C, strain NPR1, active compounds read low",0.093 (active)
same,normalized growth,"S. cerevisiae deletion strains, locus YNL207W, strain RIO2, active compounds read low",0.0918 (active)
same,normalized growth,"S. cerevisiae deletion strains, locus YNL222W, strain SSU72, active compounds read low",0.1 (active)
same,normalized growth,"S. cerevisiae deletion strains, locus YNL307C, strain MCK1 (second series), active compounds read low",0.108 (active)
same,normalized growth,"S. cerevisiae deletion strains, locus YOL078W, strain AVO1, active compounds read low",0.0995 (active)
same,normalized growth,"S. cerevisiae deletion strains, locus YOL136C, strain PFK27, active compounds read low",0.0976 (active)
same,normalized growth,"S. cerevisiae deletion strains, locus YOR061W, strain CKA2, active compounds read low",0.0984 (active)
same,normalized growth,"S. cerevisiae deletion strains, locus YOR119C, strain RIO1, active compounds read low",0.105 (active)
same,normalized growth,"S. cerevisiae deletion strains, locus YOR231W, strain MKK1, active compounds read low",0.0992 (active)
same,normalized growth,"S. cerevisiae deletion strains, locus YOR329C, strain SCD5, active compounds read low",0.0854 (active)
same,normalized growth,"S. cerevisiae deletion strains, locus YPL031C, strain PHO85, active compounds read low",0.103 (active)
same,normalized growth,"S. cerevisiae deletion strains, locus YPL153C, strain RAD53, active compounds read low",0.0944 (active)
same,normalized growth,"S. cerevisiae deletion strains, locus YPL204W, strain HRR25, active compounds read low",0.107 (active)
same,normalized growth,"S. cerevisiae deletion strains, locus YPL209C, strain IPL1, active compounds read low",0.0842 (active)
same,normalized growth,"S. cerevisiae deletion strains, locus YPL256C, strain CLN2, active compounds read low",0.133 (active)
same,normalized growth,"S. cerevisiae deletion strains, locus YPR025C, strain CCL1, active compounds read low",0.0989 (active)
same,normalized growth,"S. cerevisiae deletion strains, locus YPR106W, strain ISR1, active compounds read low",0.0861 (active)
same,normalized growth,"S. cerevisiae deletion strains, locus YPR111W, strain DBF20, active compounds read low",0.0999 (active)
same,normalized growth,"S. cerevisiae deletion strains, strain NNK1, active compounds read low",0.0942 (active)
same,normalized growth,"S. cerevisiae deletion strains, strain TSCII, active compounds read low",0.102 (active)
S=c1[nH]nc(SCCSc2n[nH]c(=S)s2)s1,normalized growth,[3],0.969
same,normalized growth,[4],1.04
same,normalized growth,[1],0.947
same,normalized growth,[5],0.993
same,normalized growth,[6],1.03
same,normalized growth,[7],1.02
same,normalized growth,[8],0.952
same,normalized growth,[9],0.987
same,normalized growth,[2],1.1
same,normalized growth,[10],1.02
same,normalized growth,[11],0.93 (active)
same,normalized growth,[12],1.02
same,normalized growth,[13],1.06
same,normalized growth,[14],1
same,normalized growth,[15],0.989
same,normalized growth,[16],0.945
same,normalized growth,[17],1.16
same,normalized growth,[18],0.988
same,normalized growth,[19],0.969
same,normalized growth,[20],0.994
same,normalized growth,"S. cerevisiae deletion strains, locus YMR307W, strain GAS1, active compounds read low",1
same,normalized growth,[21],1
same,normalized growth,[22],0.963
same,normalized growth,[23],0.987
same,normalized growth,[24],0.989
same,normalized growth,[25],0.965
same,normalized growth,[26],0.984
same,normalized growth,[27],1.02
same,normalized growth,[28],0.988
O=[N+]([O-])c1ccccc1SCc1n[nH]c(=S)n1-c1cccc(C(F)(F)F)c1,normalized growth,[3],0.973
same,normalized growth,[4],0.991
same,normalized growth,"S. cerevisiae deletion strains, locus YCL061C, strain MRC1, active compounds read low",0.989
same,normalized growth,[1],1
same,normalized growth,[5],1.01
same,normalized growth,[6],1.01
same,normalized growth,[7],0.969
same,normalized growth,[8],0.967
same,normalized growth,[9],0.994
same,normalized growth,[2],1.04
same,normalized growth,[10],1.01
same,normalized growth,[12],0.999
same,normalized growth,[13],1.02
same,normalized growth,[29],0.974
same,normalized growth,[14],0.988
same,normalized growth,[15],0.996
same,normalized growth,[16],0.87
same,normalized growth,[17],1.01
same,normalized growth,[18],0.967
same,normalized growth,[19],0.992
same,normalized growth,[20],1
same,normalized growth,[21],1.03
same,normalized growth,[22],0.932
same,normalized growth,[23],0.97
same,normalized growth,[24],0.94
same,normalized growth,[30],0.886
same,normalized growth,[25],0.99
same,normalized growth,[26],0.985
same,normalized growth,[27],1.13
same,normalized growth,[28],0.975
FC(F)(F)c1cccc(CSc2n[nH]c(=S)s2)c1,normalized growth,[3],0.774 (active)
same,normalized growth,[4],0.479 (active)
same,normalized growth,[1],0.522 (active)
same,normalized growth,[5],0.883 (active)
same,normalized growth,[6],0.903
same,normalized growth,[7],0.861 (active)
same,normalized growth,[8],0.427 (active)
same,normalized growth,[2],0.728
same,normalized growth,[10],0.592 (active)
same,normalized growth,[11],0.51 (active)
same,normalized growth,[12],0.791 (active)
same,normalized growth,[13],0.31 (active)
same,normalized growth,[29],0.887 (active)
same,normalized growth,[14],0.706 (active)
same,normalized growth,[15],0.797 (active)
same,normalized growth,[16],0.593 (active)
same,normalized growth,[17],0.838
same,normalized growth,[18],0.914
same,normalized growth,[19],0.606 (active)
same,normalized growth,[20],0.763 (active)
same,normalized growth,[21],0.533 (active)
same,normalized growth,[22],0.787 (active)
same,normalized growth,[23],0.873 (active)
same,normalized growth,[24],0.824 (active)
same,normalized growth,[30],0.409 (active)
same,normalized growth,[26],0.833 (active)
same,normalized growth,[27],0.638 (active)
